Test results reported in PubChem BioAssay (EPA / NIEHS).
Activity calls are given as the source filed them. How the source made its calls: active means hit-call score of the fitted dose curve at least 0.9, where 1 is the maximum; inactive means score below 0.9.

read-out: Interleukin 6 (IL6), IL6 (gene 3569); assay: LTEA_HepaRG_IL6: Life Technologies and Expression Analysis (LTEA) Assay for Interleukin 6 (IL6) using HepaRG (AID 2283509); settings: mRNA level, 48 h; actives raise or lower the signal
Procedure: LTEA_HepaRG is a cell based, multiplexed-readout assay that uses HepaRG, a human liver cell line, with measurements taken at 48 hours after chemical dosing on a 96-well plate.LTEA_HepaRG_IL6 is one of 102 assay component(s) measured in the LTEA HepaRG cell culture assay. It is a marker of Inflammation.Data from the assay component LTEA_HepaRG_IL6 was analyzed into 1 endpoint. This assay endpoint, LTEA_HepaRG_IL6, was analyzed with bidirectional fitting relative to DMSO as the negative control and baseline of activity. Using a type of inducible reporter, measures of mRNA induction for gain or loss-of-signal activity can be used to understand regulation of transcription factor activity. To generalize the intended target to other relatable targets, this assay endpoint is annotated to the cytokine intended target family, where the subfamily is interleukins.
A total of 1060 chemcials from the ToxCast library were tested in eight-point concentration-response experiments. Cell culture and cytotoxicity assays were conducted at Thermo Fisher Scientific's Custom Services facility (Madison, WI). A single lot of human HepaRG cells (Thermo Fisher Scientific, Frederick, MD) was used for the cell culture experiments. 96-well format collagen type I coated plates of human HepaRG cells were prepared using established methods. Briefly, cryopreserved HepaRG cells were thawed, plated at a density of approximately 100,000 cells/well in HepaRG Thaw, Plate, and General Purpose media (HPRG770, Thermo Fisher Scientific), and incubated for 48 hours. 0.5% DMSO was selected as vehicle control to balance the requisite need of DMSO in HepaRG cultures to maintain differentiation (for example, baseline metabolism, proportions of hepatocytes vs. cholangiocytes), while enabling further hepatic receptor pathway activation (for example, PXR and CAR) in response to chemical exposure. 48 hours after plating, the culture medium was replaced with HepaRG Serum-Free Incudtion Media. Cells were exposed to each test chemical in duplicate and maintained in CO2 incubators for another 48 hours. Chemical plates were thawed to room temperature and 200x concentrations of treatment groups were prepared. 8-point conentration-reponse curves were made with the highest exposure at 100 uM, followed by half-log dilutions, all in 0.5% DMSO. Each test plate contained variouse controls, induction positive controls (1mM phenobarbital), cytotoxicity positive controls ([…] aflatoxin B1), vehicle controls (0.5% DMSO), and total lysis controls (0.5% DMSO). Cell morphology images were taken using an Essen IncuCyte FLR automated microscope, with six 96-well plates imaged in about 24 minutes. Images were captured and exported and JPEG files. Spent culture media was transfered to black-well plates for the LDH assay, and remaining media was sorted at -80 C for later use. Cells were treated with RLT buffer and frozen until shipped for gene expression analysis. Total RNA was isolated from the cell suspension in 75 uL of Buffer RLT (Qiagen, Germantown, MD 20874) by Quintiles/Expression Analysis (Durham, NC) using a custom isolation procedure. Total RNA from each plate well was transferred to a preamplification plate. Fluidigm's 96.96 Dynamic ArrayTM (Fluidigm, Amsterdam, the Netherlands) technology was used for gene expression analyses by quantitative reverse transcription polymerase chain reaction (qRT-PCR, performed by Quintiles/Expression Analysis, Durham, NC)89. Standard TaqManTM Assays (Applied Biosystems/ThermoFisher Scientific, Foster City, CA) were used to assess the expression of 93 genes selected based on their selectivity and sensitivity to important hepatic receptors known to be modulated by environmental chemicals; importance in human hepatocyte functionality; and hepatotoxicity. […]

`CCCCCOC(=O)c1ccccc1C(=O)OCCCCC` was tested. Which outcome did it give?
The outcome was “inactive”.

`O=P(OCCCl)(OCCCl)OCCCl` was tested. Which outcome did it give?
Its outcome is “inactive”.

For `COC(=O)c1ccccc1N`, which outcome is on record?
The outcome was “inactive”.

For `CN(C)[C@@H]1C(=O)C(C(N)=O)=C(O)[C@@]2(O)C(=O)C3=C(O)c4c(O)cccc4[C@@](C)(O)[C@H]3C[C@@H]12`, which outcome is on record?
The outcome was “inactive”.

How did the outcome turn out when `[As]#[In]` was run?
The outcome was “inactive”.

How did the AC50 turn out when `O=C(O)C1C2CCC(O2)C1C(=O)O` (stereo not given) was run?
The AC50 was 16.5 µM (active).

Which AC50 does the source give for `CCOC(=O)[C@]1(c2ccccc2)Oc2ccccc2[C@@H]1N` here?
Its AC50 is 84.8 µM (active).

How did the outcome turn out when `CCNS(=O)(=O)C(F)(F)C(F)(F)C(F)(F)C(F)(F)C(F)(F)C(F)(F)C(F)(F)C(F)(F)F` was run?
The outcome was “inactive”.

How did the outcome turn out when `CC(C)(OOC(C)(C)c1ccccc1)c1ccccc1` was run?
Its outcome is “inactive”.

For `OCCCl`, which outcome is on record?
The outcome was “inactive”.

With `CCC(C)c1ccc(O)cc1` (stereo not given) as the compound, how does the outcome read?
The outcome was “inactive”.

For `Clc1ccc(Cl)c(Cl)c1`, which outcome is on record?
The outcome was “inactive”.

Which AC50 does the source give for `C[C@]12C=CC3=C4CCC(=O)C=C4CC[C@H]3[C@@H]1CC[C@@H]2O` here?
Its AC50 is 9.92 µM (active).

For `COc1cc(C=O)cc2c1[C@H](COC(N)=O)[C@]1(OC(C)=O)ON2C[C@H]2[C@@H]1N2C(C)=O`, which AC50 is on record?
The AC50 was 1.52 µM (active).

For `CN(C)c1ccccc1`, which outcome is on record?
Its outcome is “inactive”.

How did the outcome turn out when `CN(C)C(=O)Nc1ccc(Cl)cc1` was run?
Its outcome is “inactive”.

For `O=C1CCCO1`, which outcome is on record?
Its outcome is “inactive”.

Which outcome does the source give for `N#CC(Br)Br` here?
Its outcome is “inactive”.

For `c1ccc2c(c1)oc1ccccc12`, which outcome is on record?
Its outcome is “inactive”.

Which outcome does the source give for `Cc1ccc([N+](=O)[O-])cc1` here?
The outcome was “inactive”.

With `c1ccc(N=Nc2ccccc2)cc1` as the compound, how does the outcome read?
The outcome was “inactive”.

`CN(C)c1ccc(C(=O)c2ccc(N(C)C)cc2)cc1` was tested. Which outcome did it give?
Its outcome is “inactive”.

Which outcome does the source give for `CCCCOC(=O)c1ccccc1C(=O)OCc1ccccc1` here?
Its outcome is “inactive”.

With `COP(=S)(OC)SCN1C(=O)c2ccccc2C1=O` as the compound, how does the outcome read?
The outcome was “inactive”.

With `O=Cc1ccco1` as the compound, how does the outcome read?
Its outcome is “inactive”.

`Nc1ccc(Cl)cc1N` was tested. Which AC50 did it give?
The AC50 was 73.4 µM (active).

Which outcome does the source give for `CCCCCCCCOC(=O)c1ccc(C(=O)OCCCCCCCC)c(C(=O)OCCCCCCCC)c1` here?
The outcome was “inactive”.

`C[N+](C)(C)CC1CO1` (stereo not given) was tested. Which outcome did it give?
The outcome was “inactive”.

With `CC(C)(C)C(O)(CCc1ccc(Cl)cc1)Cn1cncn1` (stereo not given) as the compound, how does the outcome read?
Its outcome is “inactive”.

How did the outcome turn out when `CC(C)(O)c1cnn2c(-c3ccc(F)c(-c4c(F)cccc4C#N)c3)cnc2n1` was run?
The outcome was “inactive”.

With `Cc1cc(N=Nc2ccccc2C)ccc1N` as the compound, how does the outcome read?
The outcome was “inactive”.

With `ClC1=C(Cl)C2(Cl)C3C(Cl)C=CC3C1(Cl)C2(Cl)Cl` (stereo not given) as the compound, how does the outcome read?
The outcome was “inactive”.

Which outcome does the source give for `O=[N+]([O-])C(Br)(CO)CO` here?
Its outcome is “inactive”.

Which outcome does the source give for `O=[N+]([O-])c1ccc(Oc2ccc(Cl)cc2Cl)cc1` here?
The outcome was “inactive”.

For `CCCCCCCCn1sccc1=O`, which outcome is on record?
Its outcome is “inactive”.

With `[O-][Cl+]O` as the compound, how does the outcome read?
The outcome was “inactive”.

With `ClC1=C(Cl)[C@]2(Cl)[C@H]3[C@H]([C@@H]4C=C[C@H]3C4)[C@@]1(Cl)C2(Cl)Cl` as the compound, how does the outcome read?
Its outcome is “inactive”.

For `Brc1ccc(Oc2ccccc2)cc1`, which outcome is on record?
The outcome was “inactive”.

Which outcome does the source give for `CCC12COCN1COC2` here?
The outcome was “inactive”.

Which outcome does the source give for `CCN(CC)CCO` here?
The outcome was “inactive”.
